Screens deposited in PubChem by The Scripps Research Institute Molecular Screening Center.
In the library only some 1.3% were active in any assay of this set; here they are far more common.
LYPLA2 inh: blocks human lysophospholipase 2, a PME1 counter-screen. O95372. recombinant LYPLA2, FP-Rh probe fluorescence polarization. inhibition, % at 5.9 µM. hit rate 0.38% among 320,000;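 active = inhibition above the screen-wide mean plus 3 SD, limit set per campaign, cut at about 26% in these data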;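 note: 0% = LYPLA2 with DMSO and 100% = wells lacking LYPLA2 enzyme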
LYPLA1 counter: blocks human lysophospholipase 1, a PME1 counter-screen; recombinant LYPLA1, FP-Rh probe fluorescence polarization; inhibition, % at 5.9 µM; hit rate 0.16% among 320,000; AID 2174;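 active = inhibition above the mean of all tested compounds plus 3 SD, set per campaign, cut at about 14% in these data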;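 note: inhibitors block serine hydrolase probe labeling of LYPLA1 so polarization falls; 0% = enzyme with DMSO and 100% = wells lacking LYPLA1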
Target sequence (O75608 whole entry, looked up): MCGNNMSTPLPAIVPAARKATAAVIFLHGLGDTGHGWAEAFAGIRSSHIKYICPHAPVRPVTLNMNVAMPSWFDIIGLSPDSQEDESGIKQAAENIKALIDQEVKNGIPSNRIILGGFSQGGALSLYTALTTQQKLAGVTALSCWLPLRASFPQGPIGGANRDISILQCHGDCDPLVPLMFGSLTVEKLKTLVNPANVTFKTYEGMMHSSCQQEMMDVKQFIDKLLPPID
EBNA-1 inh: blocks EBNA-1 binding to DNA. EBNA-1 DNA binding, fluorescence polarization. inhibition, % at 14.8 µM. hit rate 0.34% among 300,000. AID 1950; in the data active = inhibition above about 28%
PREPL inh: human PREPL enzyme inhibition; recombinant PREPL, fluorescence polarization activity-based probe; inhibition, % at 5.96 µM; hit rate 0.68% among 320,000; AID 2751;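 note: 0% = enzyme with DMSO and 100% = wells lacking enzyme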
ZTA DNA inh: blocks Epstein-Barr virus ZTA, an EBNA-1 counter-screen; P03206; ZTA-DNA binding, fluorescence polarization; inhibition, % at 11 µM; hit rate 0.15% among 320,000; in the data active = inhibition above about 33%
Target sequence (P03206 whole entry, looked up): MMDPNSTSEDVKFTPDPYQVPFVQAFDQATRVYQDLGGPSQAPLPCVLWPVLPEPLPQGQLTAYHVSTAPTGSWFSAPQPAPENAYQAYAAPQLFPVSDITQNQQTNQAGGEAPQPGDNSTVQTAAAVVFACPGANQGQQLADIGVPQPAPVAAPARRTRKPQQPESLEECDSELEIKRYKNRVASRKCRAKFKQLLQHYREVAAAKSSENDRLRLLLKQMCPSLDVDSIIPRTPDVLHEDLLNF
PREPL confirm: human PREPL inhibition, confirmation. shares compounds with PREPL inh. recombinant PREPL, fluorescence polarization activity probe. inhibition, % at 5.96 µM. hit rate 67% among 2,000;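 note: 0% = protein with DMSO and 100% = wells lacking protein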
* = called active by the depositor; · = no result shown. Cut-off read from the data, not from the text of the source, unless noted: active = inhibition above about 43%; inactive = the rest.

SMILES	LYPLA2 inh	LYPLA1 counter	EBNA-1 inh	PREPL inh	ZTA DNA inh	PREPL confirm
C=CCNCC(O)COc1ccc(C(C)=O)cc1OC (stereo not drawn)	-1	-1	-2	-2	-3	·
Cc1nc2ccccc2c(=O)n1/N=C/c1ccc(O)c(O)c1O	-11	-7	3	45*	7	38
O=C(C[C@@H]1C/C=C\C[C@@H](Cc2ccc(F)cc2)C(=O)OC[C@@H](Cc2c[nH]c3ccccc23)NC1=O)NCCO	·	·	·	54*	·	47*
O=C(CNC(=O)c1ccc(-c2ccccc2)cc1)OCc1c(Cl)cccc1Cl	6	6	15	-4	-9	·
COCCn1c(-c2ccc(Br)cc2)csc1=Nc1cccnc1	-2	3	-15	48*	2	50*
O=C(C[n+]1ccc(C(=O)N/N=C/c2ccc(Cl)cc2Cl)cc1)c1ccccc1	0	-5	8	45*	-6	24
Cc1ccc(-c2noc(C3CCCN(S(=O)(=O)c4ccc5ccccc5c4)C3)n2)o1 (stereo not drawn)	-8	-5	-1	-18	14	·
O=C1CNC(=S)N1c1nc(-c2ccccc2)cs1	-1	3	-7	-3	0	·
CCOC(=O)C1(CCOc2ccccc2)CCN(Cc2cc(OC)ccc2OC)CC1	3	4	4	50*	3	39
C/C(=N/NC(=O)CCc1c(C)n[nH]c1C)c1cccc([N+](=O)[O-])c1	-3	-3	-5	0	-12	·
CCOC(=O)c1ccc[n+](C(C)C(=O)c2ccc(-c3ccccc3)cc2)c1 (stereo not drawn)	4	-1	1	61*	-18	48*
Cc1nc(-c2ccc(O)c(O)c2)cs1	7	1	6	46*	-9	2
CC(C)(C)c1ccc(-c2c(C#N)c(N)nc3c2CCCC3)s1	-2	-1	-1	-2	-15	·
Cc1ccc(-n2ccnc(SCC(=O)NC3CCCCC3)c2=O)cc1F	-5	-3	-4	14	-16	·
CC1CCC(NC(=O)COC(=O)c2n[nH]c(=O)c3ccccc23)CC1 (stereo not drawn)	-5	-2	-9	13	6	·
O=C(CSc1n[nH]c(=O)n1-c1cccnc1)Nc1ccccc1	-4	-1	2	0	4	·
O=C(C[C@@H]1C/C=C\C[C@@H](Cc2ccc(F)cc2)C(=O)OC[C@@H]2CCCN2C1=O)N[C@H](CO)Cc1ccccc1	·	·	·	48*	·	54*
Cc1ccc(CNC(=O)Cn2ccc3cc(S(=O)(=O)N4CCCCCC4)ccc32)cc1	3	-3	5	14	9	·
CCc1ccc(CNc2ccc3c(c2)ncn3CC)cc1	11	4	10	32	15	·
Nc1ccccc1N=Nc1ccccc1N	2	0	-4	50*	4	43*
COc1ccccc1S(=O)(=O)Cc1ccc(C(=O)NC2CC2)o1	-2	4	-19	-1	-20	·
CC(NCc1cccc(OCc2ccccc2)c1)C(O)c1ccccc1 (stereo not drawn)	8	2	4	25	-7	·
O=C1COc2ccc(S(=O)(=O)Nc3ccc(F)cc3)cc2N1	1	-1	2	-4	-9	·
Cn1c(-c2ccccc2)cc(=O)c2ccccc21	1	-1	3	0	-6	·
COc1cc2c(C#N)c(N3CCCC3)nc(N)c2c(N)n1	1	0	3	12	-7	·
SMILES	LYPLA2 inh	LYPLA1 counter	EBNA-1 inh	PREPL inh	ZTA DNA inh	PREPL confirm
COc1cc(-c2noc(C)c2C(=O)NCCCn2ccnc2)cc(OC)c1OC	·	·	·	7	·	·
CC[C@@H](C)[C@@H]1CN([C@@H](C)CN2CCC[C@H]2CN2C(N)=NC[C@H]2CC(C)C)C(=N)N1CCc1ccc(Cl)c(Cl)c1	·	·	·	53*	·	41
O=C(C[C@H]1C/C=C\C[C@@H](Cc2ccc(F)cc2)C(=O)OC[C@H]2CCCN2C1=O)NCCO	·	·	·	47*	·	48*
CC(C)C(NC(=O)c1ccc(C(C)(C)C)cc1)C(=O)NCC1(N(C)C)CCCCC1 (stereo not drawn)	-6	-2	13	6	15	·
Nc1c(N(CCC2=CCCCC2)C(=O)c2ccccc2F)c(=O)[nH]c(=O)n1Cc1ccccc1	-8	1	·	69*	17	15
CCCCCCCCCCCCCCCC[n+]1cccc(C(=O)N(CC)CC)c1	10	4	-1	50*	-9	51*
CCc1noc(C)c1C(=O)Nc1nc(-c2ccccc2)c(C(C)=O)s1	-1	-1	·	80*	9	4
CCC[C@@H](CN1CCC[C@H]1CN1C(N)=NC[C@H]1CC(C)C)N1C[C@@H]([C@H](C)CC)N(CCc2ccc(Cl)c(Cl)c2)C1=N	·	·	·	52*	·	40
CCc1cc(=O)oc2cc(C)cc(OC(C)C(=O)NCCCn3ccnc3)c12 (stereo not drawn)	12	1	2	0	-3	·
CCn1c2ccccc2c2nnc(SCc3ccccc3)nc21	-3	-3	-4	4	-1	·
Nc1ccccc1-c1ccccc1N	3	2	3	4	7	·
Nc1c(N(CCC2=CCCCC2)C(=O)Cc2ccccc2F)c(=O)[nH]c(=O)n1Cc1ccccc1	3	2	·	7	-14	·
NC(=O)[C@H]1CC2(CC(c3cccc(NC(=O)COc4ccc(Cl)cc4)c3)=NO2)CN1C(=O)Cc1ccc([N+](=O)[O-])cc1 (stereo partly drawn)	-18	-13	4	49*	-14	50*
Cc1nn(-c2ccccc2)nc1-c1nnc(-c2ccc(C(F)(F)F)cc2)o1	-1	-2	-2	13	-7	·
C#CCn1cc(/C=N/Nc2nc3ccccc3[nH]2)c2ccccc21	6	4	3	55*	-9	63*
CCOC(=O)C1CCN(Cc2cc(=O)oc3c(C)c(C)ccc23)CC1	4	-1	-5	44*	-14	35
COc1ccc(NC(=O)C2CC(c3ccc(Cl)cc3)=NO2)cc1OC (stereo not drawn)	6	5	5	38	-3	·
COC/C=C/C1=CC2=CC(=O)C(C)(OC(=O)c3cnc4ccccc4n3)C(=O)C2=CN1C1CCCCC1 (stereo not drawn)	-3	-5	0	9	-3	·
